In the library only some 19% were active in any assay of this set; here they are far more common.
TDP1 cell noCPT = qHTS for Inhibitors of human tyrosyl-DNA phosphodiesterase 1 (TDP1): qHTS in cells in absence of CPT; DT40 Tdp1-/- hTDP1 cells, no CPT, ATP luminescence, 48 h; Potency, µM (series often up to 46.2 µM), most hits filed as inhibitors; 420,000 tested, 15% active; note: nearly all actives have a fitted effect of over 55% in size
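Chicken DT40 Tdp1-/- cells complemented with human TDP1, screened without camptothecin (DMSO vehicle only), 400 cells/well. Compounds pin-transferred, cells incubated at 37 °C for at least 48 hr. Growth read as ATP-dependent luminescence (CellTiter-Glo, 30 min at RT).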
TDP1 inh = inhibitors of human tyrosyl-DNA phosphodiesterase TDP1 | AID 485290 | Potency, µM (series often up to 130 µM), hits mostly inhibitors | 350,000 tested, 0.28% active | recombinant TDP1, AlphaScreen DNA substrate cleavage; note: nearly all actives have a fitted effect of over 40% in size
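Steps: enzyme plus compound, 15 min RT; add biotin/phosphotyrosine-FITC oligonucleotide (15 nM final), react 5 min; add donor/acceptor beads (10 ug/ml final), 10 min; read AlphaScreen. Tdp1 at 1 nM final.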
DT40 TDP1 CPT = growth inhibition of DT40 Tdp1-/-;hTDP1 cells with camptothecin (screen for TDP1 inhibitors). chicken DT40 Tdp1-/-;hTDP1 cells + 20 nM CPT, ATP luminescence, 48 h. Potency, µM (highest dose often 46.2 µM), most hits filed as inhibitors. 420,000 tested, 12% active; note: nearly all actives have a fitted effect of over 55% in size
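Chicken DT40 Tdp1-/- cells complemented with human TDP1, 400 cells/well, exposed to compounds plus 20 nM camptothecin for at least 48 h at 37 C; viability read as ATP content by CellTiter-Glo luminescence.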
Gal4-VP16 FLuc = counter-screen for ROR gamma inhibitors: Gal4-VP16 reporter; 310,000 tested, 3.5% active; Drosophila S2 Gal4-VP16 UAS-luciferase, luminescence, 20 h; Potency, µM (doses to about 53.6 µM), actives largely listed as inhibitors; AID 2546;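 note: Gal4-VP16 expression switched on by copper sulfate through the metallothionein promoter; nearly all actives have a fitted effect of over 50% in size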
RORg inh = blocks mouse ROR gamma transcriptional activity; Drosophila S2 Gal4-RORgamma UAS-luciferase reporter, 20 h; Potency, µM (highest dose often 53.6 µM), most hits filed as inhibitors; 310,000 tested, 5.4% active; AID 2551; P51450; note: nearly all actives have a fitted effect of over 60% in size
Target sequence (P51450 whole entry, looked up, the tested form may be a part): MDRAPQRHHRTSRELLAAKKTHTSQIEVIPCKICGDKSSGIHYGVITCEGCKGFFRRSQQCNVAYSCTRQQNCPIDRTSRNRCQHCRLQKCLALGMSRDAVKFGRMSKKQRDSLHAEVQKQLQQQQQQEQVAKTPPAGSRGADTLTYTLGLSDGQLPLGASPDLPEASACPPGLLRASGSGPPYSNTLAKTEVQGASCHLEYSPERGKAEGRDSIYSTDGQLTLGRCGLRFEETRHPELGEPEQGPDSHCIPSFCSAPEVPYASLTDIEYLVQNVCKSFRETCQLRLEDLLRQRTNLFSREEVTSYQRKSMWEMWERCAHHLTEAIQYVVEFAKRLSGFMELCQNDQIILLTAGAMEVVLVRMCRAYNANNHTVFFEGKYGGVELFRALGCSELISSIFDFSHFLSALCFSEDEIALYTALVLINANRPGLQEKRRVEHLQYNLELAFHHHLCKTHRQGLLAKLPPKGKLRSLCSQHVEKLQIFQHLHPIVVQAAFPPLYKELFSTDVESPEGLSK
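Luciferase reporter read in Schneider cells carrying Gal4-RORγ (mouse) and UAS-Photinus luciferase; cells given compound 1 h before 700 uM copper sulfate induction, then incubated 20 h at ambient temperature.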
A number is an active result; - = inactive; ? = inconclusive; . = no result shown; [ ] = another dose, or the depositor's remark. Calls come from the whole dose curve; as a rule, active = well fitted curve in the direction sought with a large enough effect; inconclusive = small, poorly fitted or top-dose-only effect, or another doubt; inactive = no such curve, though single readings can be large; an effect the other way counts as inactive or inconclusive.

SMILES | TDP1 cell noCPT | TDP1 inh | DT40 TDP1 CPT | Gal4-VP16 FLuc | RORg inh
N#Cc1ccc(CN2CCN(C(=O)CCNS(=O)(=O)c3ccc(F)c(Cl)c3)CC2)cc1 | 18µM | - | ? | . | .
COc1ccccc1Nc1nc(N)nc(CCl)n1 | 13µM | . | 18µM | ? | -
COC(=O)c1cn(C(=O)c2cc(OC)c(OC)c(OC)c2)c2ccccc12 | ? | - | - | - | -
COc1ccc(CCN2C(=O)c3ccccc3C2c2nnnn2-c2ccc3c(c2)OCCO3)cc1OC (configuration not stated) | ? | . | - | . | .
COc1ccc(NC(=O)C2(C)CCN2Cc2csc3ccccc23)cc1OC (configuration not stated) | 15µM | . | 15µM | . | .
O=C(CN(C(=O)c1ccccc1Cl)C1CCCCC1)Nc1ccc(Cl)c([N+](=O)[O-])c1 | ? | - | ? | - | ?
O=C(CN(Cc1ccccc1)C(=O)c1cc2c(s1)CCC2)NCc1cccs1 | ? | - | - | - | ?
Cc1ccc(C(=O)N/C(=C\C=C\c2ccccc2)C(=O)NCc2ccco2)cc1 | - | - | - | - | ?
CCOc1ccc(CCNC(=O)c2cc(=O)[nH]c3ccc(S(=O)(=O)N4CCCCC4C)cc23)cc1OCC (configuration not stated) | ? | - | ? | . | .
Cc1ccc(C(=O)N(Cc2nc(-c3ccc(C)cc3)no2)C(C)C)cc1 | 16µM | - | ? | - | -
CCn1cc2nc(SCc3cccc(OC)c3)n(Cc3ccc(Cl)cc3)c(=O)c2n1 | 13µM | - | 16µM | . | .
COCCn1c(=S)[nH]c2cc(C(=O)N3CCCC(C)C3)ccc2c1=O (configuration not stated) | ? | - | 25.9µM | ? | ?
COc1cc(NC(=O)c2ccc3c(c2)OCO3)ccc1NC(=O)C(C)C | - | - | - | - | -
O=C1c2ccccc2C(c2nnnn2-c2ccc3c(c2)OCCO3)N1CCc1ccccc1F (configuration not stated) | ? | . | 14.6µM | . | .
COc1ccc(S(=O)(=O)N(Cc2nc(-c3ccc(C)cc3)no2)C2CCCCC2)cc1 | 7.3µM | - | 8.2µM | . | .
CCOC(=O)c1cccc(NS(=O)(=O)c2cc3c(cc2C)NC(=O)CO3)c1 | 18.4µM | - | 18.4µM | . | .
COc1ccc(NC(=O)c2sc3nc(C)c(C(=O)Nc4ccc(C)cc4C)c(-c4cccs4)c3c2N)cc1 | - | - | - | . | .
NC(=O)CSc1cn(CCNC(=O)c2cccs2)c2ccccc12 | - | . | - | - | -
O=C(N/N=C/c1c[nH]c2ccccc12)c1ccc2c(c1)OCCO2 | 16.4µM | - | ? | - | -
CC(=O)Oc1ccc(CCC(C)OC(C)=O)cc1 (configuration not stated) | - | - | - | . | -[0.365 µM]
c1ccc(-c2nc3c4ccccc4ccn3c2CC2CCCCC2)cc1 | - | . | - | . | .
CCCCN(C)CCCNC(=O)c1ccc2c(c1)NC(=O)C(N1CCOCC1)S2 (configuration not stated) | - | - | - | - | -
CS(=O)(=O)N(CC(=O)Nc1ccc(S(=O)(=O)N2CCOCC2)cc1)c1ccccc1Cl | - | - | - | - | -
CCc1ccccc1N(C)S(=O)(=O)c1ccc(-c2cc(C)no2)s1 | 1.3µM | - | 2.1µM | ? | -
COc1cc(C2c3cc4c(cc3C3OC(=O)C2C3CO)OCO4)cc(OC)c1OC (configuration not stated) | 0.016µM | . | 0.01µM | . | .
SMILES | TDP1 cell noCPT | TDP1 inh | DT40 TDP1 CPT | Gal4-VP16 FLuc | RORg inh
Cc1ccccc1N1C(=O)C2C3CC(=O)C(c4ccccc43)C2C1=O (configuration not stated) | - | - | - | - | -
COc1ccc(CNc2nc(-c3ccccc3CN(C)C)nc3ccccc23)c(OC)c1 | 7.31µM | - | 10.3µM | ? | 12.6µM
COc1ccc(OC)c(C2=Nn3c(nnc3-c3ccccc3O)SC2)c1 | . | - | . | ? | ?
O=C(C1CCC(CNS(=O)(=O)c2ccc(Br)s2)CC1)N1CCN(c2ccccc2)CC1 (configuration not stated) | ? | - | 4.6µM | . | .
CCOc1cc(NC(=O)C2CCCCC2)c(OCC)cc1NC(=O)c1ccccn1 | 1.6µM | - | 3.7µM | - | -
Cc1cccc2cc(CN(Cc3nnnn3C3CCCCC3)C3CCCC3)c3nnnn3c12 | ? | - | 20.6µM | - | ?
O=C1CCCC2=C1C(c1ccc(O)c(O)c1)Nc1ccc3ncccc3c12 (configuration not stated) | - | . | - | - | -
Cc1ccc(NC(=O)c2cc3c(s2)CCCC3)cc1S(=O)(=O)Nc1ccccc1Cl | 23.1µM | - | 16.4µM | - | ?
CC1CN=C(NC2CCCCC2C)S1 (configuration not stated) | - | - | - | - | -
C=C(C)CSc1nc2sc3c(c2c(=O)n1Cc1ccccc1)CC(C)(CC)OC3 (configuration not stated) | 12µM | -[12.3 µM] | ? | . | .
O=C(NCC(F)(F)F)C1C(=O)Nc2ccccc2C(=O)N1Cc1ccccc1 (configuration not stated) | - | . | - | . | .
Cc1nn(-c2ccccc2)c(Cl)c1C(=O)Nc1nnc(C2CCCCC2)s1 | - | - | - | ? | 13µM
COc1ccc(N2CC(O)=C(c3nc(-c4ccccc4)cs3)C2=N)cc1 | 21µM | - | ? | - | -
CC(C)Nc1ncnc2c1ncn2[C@H]1CN(Cc2ccccc2)C[C@@H](CO)O1 | - | . | - | . | .
CCc1ccc(C(=O)Cn2ccsc2=N)cc1 | - | . | - | - | ?
O=C(Nc1cccc(F)c1)c1cccc(S(=O)(=O)N2CCOCC2)c1 | ? | - | - | - | ?
Cc1cc(/C=N/NC(N)=S)c(C)n1-c1ccc(Br)cc1 | 8.2µM | - | 2.91µM | -[10 µM] | 0.562µM
Nn1c(Cc2cccc3ccccc23)nnc1SCc1c(F)cccc1Cl | - | - | ? | - | -
CCCc1nc(SCc2ccccn2)c2c(=O)n(C)c(=O)n(C)c2n1 | ? | - | ? | - | -
COc1ccccc1NC(=O)c1ccc(C)c(S(=O)(=O)N2CCCCC2)c1 | 25.9µM | - | ? | ? | -
COc1ccccc1CNc1nc(-c2ccco2)nn1S(=O)(=O)c1ccc2ccccc2c1 | ? | - | ? | . | .
O=C(CSc1ccc(Cl)cc1)Nc1ccccc1N1CCN(C(=O)c2ccccc2)CC1 | 18µM | - | 16µM | - | -
O=c1[nH]c2ccc(S(=O)(=O)Nc3ccc(Br)cc3)cc2[nH]1 | - | - | - | - | -
COc1ccc(C(=O)NCC(c2cccnc2)N2CCN(c3ccc(F)cc3)CC2)cc1 (configuration not stated) | 10µM | - | 15µM | . | .
CCN(CC)C(=O)C1=C(C)N(Cc2ccc(OC)cc2)C(=O)C(CC(=O)NCCCN(C)C)C1 (configuration not stated) | - | . | - | . | .
COc1ccccc1CNC(=O)CCC(=O)N1CCOc2ccc(Cl)cc21 | ? | . | ? | - | ?
CCCN(CCC)CC(O)Cn1cc(/C=C/C(=O)c2ccc(OCC)cc2)c2ccccc21 (configuration not stated) | 5.2µM | - | 5.8µM | . | .
COc1ccc(NC(=O)CN2CCC(C)CC2)c([N+](=O)[O-])c1 | 8.2µM | - | 8.2µM | - | -
